{"source": "the supplement of paper PMC4206461", "note": "Unmarked numbers belong to inactive results.", "data": [{"tested_on": "Pseudomonas aeruginosa PA14 dppA1-A5 penta mutant + pBBR5.DppA1 (PA14_58350)", "test": "respiration area under curve with compound as sole nitrogen source, 24 h (OmniLog AUC (arbitrary units)); higher = more respiration / better utilisation as nitrogen source, active = 2000 or more", "experimental": "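Biolog Phenotype MicroArray plates PM6-PM8: each di/tripeptide is the sole nitrogen source. Tetrazolium reduction was read in the OmniLog for 24 h at 37°C and summarised as area under the respiration curve (arbitrary units). Values below 2000 count as no respiration. Strain is the SBP penta mutant complemented with DppA1 on a plasmid under its native promoter. Lys/His/Cys peptides are excluded.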", "values": [{"smiles": "NC(N)=NCCC[C@H](N)C(=O)N[C@@H](CCC(=O)O)C(=O)O", "note": "(plate: PM6)", "respiration area under curve": "8440 (active)"}, {"smiles": "CC(C)C[C@H](NC(=O)[C@@H](N)C(C)C)C(=O)O", "note": "(plate: PM7)", "respiration area under curve": "7530 (active)"}, {"smiles": "NC(Cc1c[nH]c2ccccc12)C(=O)NC(Cc1ccccc1)C(=O)O", "note": "(stereo not given) (plate: PM7)", "respiration area under curve": 365}, {"smiles": "NC(N)=NCCC[C@H](NC(=O)[C@@H]1CCCN1)C(=O)O", "note": "(plate: PM8)", "respiration area under curve": "10300 (active)"}, {"smiles": "CC[C@H](C)[C@H](N)C(=O)N1CCC[C@H]1C(=O)O", "note": "(plate: PM6)", "respiration area under curve": "5060 (active)"}, {"smiles": "C[C@H](N)C(=O)N[C@@H](Cc1ccc(O)cc1)C(=O)O", "note": "(plate: PM6)", "respiration area under curve": "5920 (active)"}, {"smiles": "N[C@@H](CO)C(=O)NCC(=O)O", "note": "(plate: PM7)", "respiration area under curve": "6260 (active)"}, {"smiles": "O=C(O)[C@H](CO)NC(=O)[C@@H]1CCCN1", "note": "(plate: PM8)", "respiration area under curve": "5440 (active)"}, {"smiles": "CC(C)C[C@H](N)C(=O)N[C@@H](CC(N)=O)C(=O)O", "note": "(plate: PM8)", "respiration area under curve": "11100 (active)"}, {"smiles": "NC(N)=NCCC[C@H](N)C(=O)N[C@@H](CC(=O)O)C(=O)O", "note": "(plate: PM6)", "respiration area under curve": "7970 (active)"}, {"smiles": "O=C(O)CNC(=O)[C@@H]1CCCN1", "note": "(plate: PM7)", "respiration area under curve": "6590 (active)"}, {"smiles": "N[C@@H](CO)C(=O)N[C@@H](CC(=O)O)C(=O)O", "note": "(plate: PM8)", "respiration area under curve": "2890 (active)"}, {"smiles": "C[C@H](N)C(=O)N[C@@H](CO)C(=O)O", "note": "(plate: PM6)", "respiration area under curve": "8180 (active)"}, {"smiles": "CC(C)C[C@H](N)C(=O)N[C@@H](CO)C(=O)O", "note": "(plate: PM7)", "respiration area under curve": "12700 (active)"}, {"smiles": "CC(C)C[C@H](NC(=O)[C@@H](C)N)C(=O)O", "note": "(plate: PM8)", "respiration area under curve": 286}, {"smiles": "O=C(O)[C@@H]1CCCN1C(=O)[C@@H]1CCCN1", "note": "(plate: PM7)", "respiration area under curve": "8180 (active)"}, {"smiles": "CC[C@H](C)[C@H](N)C(=O)N[C@@H](CO)C(=O)O", "note": "(plate: PM6)", "respiration area under curve": "3970 (active)"}, {"smiles": "CC(C)[C@H](NC(=O)[C@@H](N)Cc1ccccc1)C(=O)O", "note": "(plate: PM8)", "respiration area under curve": "5720 (active)"}, {"smiles": "O=C(O)CC[C@H](NC(=O)[C@@H]1CCCN1)C(=O)O", "note": "(plate: PM8)", "respiration area under curve": "5380 (active)"}, {"smiles": "N[C@@H](Cc1c[nH]c2ccccc12)C(=O)N[C@@H](CO)C(=O)O", "note": "(plate: PM7)", "respiration area under curve": "2890 (active)"}, {"smiles": "CSCC[C@H](N)C(=O)N[C@H](C(=O)O)C(C)C", "note": "(plate: PM7)", "respiration area under curve": "3360 (active)"}, {"smiles": "CC[C@H](C)[C@H](NC(=O)CNC(=O)CN)C(=O)O", "note": "(plate: PM8)", "respiration area under curve": "2430 (active)"}, {"smiles": "NC(=O)CC[C@H](NC(=O)[C@@H](N)Cc1ccc(O)cc1)C(=O)O", "note": "(plate: PM7)", "respiration area under curve": "12100 (active)"}, {"smiles": "NCC(=O)N[C@@H](Cc1ccc(O)cc1)C(=O)O", "note": "(plate: PM6)", "respiration area under curve": 1420}, {"smiles": "CC(C)[C@@H](NC(=O)CN)C(=O)O", "note": "(plate: PM8)", "respiration area under curve": 0}, {"smiles": "CC(C)C(N)C(=O)NC(CO)C(=O)O", "note": "(stereo not given) (plate: PM8)", "respiration area under curve": "6900 (active)"}, {"smiles": "C[C@@H](O)[C@H](N)C(=O)N[C@@H](Cc1ccccc1)C(=O)O", "note": "(plate: PM8)", "respiration area under curve": "6440 (active)"}, {"smiles": "NC(=O)C[C@H](N)C(=O)N[C@@H](CCC(=O)O)C(=O)O", "note": "(plate: PM6)", "respiration area under curve": "4770 (active)"}, {"smiles": "N[C@@H](Cc1c[nH]c2ccccc12)C(=O)N[C@@H](Cc1c[nH]c2ccccc12)C(=O)O", "note": "(plate: PM7)", "respiration area under curve": 477}, {"smiles": "N[C@@H](Cc1ccccc1)C(=O)N[C@@H](CC(=O)O)C(=O)O", "note": "(plate: PM8)", "respiration area under curve": "2600 (active)"}, {"smiles": "NCC(=O)N[C@@H](CCCN=C(N)N)C(=O)O", "note": "(plate: PM6)", "respiration area under curve": "7640 (active)"}, {"smiles": "NCC(=O)N[C@@H](CC(=O)O)C(=O)O", "note": "(plate: PM8)", "respiration area under curve": "4090 (active)"}, {"smiles": "CC(C)[C@H](NC(=O)[C@@H](N)CO)C(=O)O", "note": "(plate: PM7)", "respiration area under curve": "6730 (active)"}, {"smiles": "N[C@@H](Cc1ccc(O)cc1)C(=O)N[C@@H](CCC(=O)O)C(=O)O", "note": "(plate: PM7)", "respiration area under curve": "4690 (active)"}, {"smiles": "CC(C)[C@H](N)C(=O)N[C@@H](CCC(N)=O)C(=O)O", "note": "(plate: PM8)", "respiration area under curve": "7140 (active)"}, {"smiles": "CC[C@H](C)[C@H](NC(=O)[C@@H](N)Cc1ccc(O)cc1)C(=O)O", "note": "(plate: PM8)", "respiration area under curve": "6990 (active)"}, {"smiles": "CC(C)CC(N)C(=O)NC(Cc1c[nH]c2ccccc12)C(=O)O", "note": "(stereo not given) (plate: PM7)", "respiration area under curve": "8370 (active)"}, {"smiles": "NCC(=O)N1CCC[C@H]1C(=O)O", "note": "(plate: PM6)", "respiration area under curve": "7310 (active)"}, {"smiles": "C[C@@H](O)[C@H](N)C(=O)N[C@@H](CO)C(=O)O", "note": "(plate: PM8)", "respiration area under curve": "5330 (active)"}, {"smiles": "C[C@H](NC(=O)[C@@H](N)CCCN=C(N)N)C(=O)O", "note": "(plate: PM6)", "respiration area under curve": "8610 (active)"}]}]}
